In paper doi:10.1101/2024.03.05.583629:

Molecular target: pT7_6His-AlfaTag-HOXD13 (human, UniProt P35453 263-343)
Test: PADIT-seq
Conditions: dsDNA, one strand shown

pT7_6His-AlfaTag-HOXD13, sequence (P35453 263-343): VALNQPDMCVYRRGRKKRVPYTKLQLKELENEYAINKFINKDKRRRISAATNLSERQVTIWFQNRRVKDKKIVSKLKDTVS

Q: “CTCGAGGATATCAAGATCTGGCCTCGGCGTTTTAGTAGGAACCTCTAGCTAGCCGACTCACTATAGGGATAATCGCCCTGAGCAAAGACC” was tested. Which binding signal did it give?
A: The binding signal was 1.61 ± 0.098 log2FC.

Q: Which binding signal does the source give for “CTCGAGGATATCAAGATCTGGCCTCGGCCTTCTAAAAGGAACCTCTAGCTAGCCGACTCACTATAGGGATAATCGCCCTGAGCAAAGACC” here?
A: Its binding signal is 0.087 ± 0.127 log2FC.

Q: “CTCGAGGATATCAAGATCTGGCCTCGGCTTTTTATACGGAACCTCTAGCTAGCCGACTCACTATAGGGATAATCGCCCTGAGCAAAGACC” was tested. Which binding signal did it give?
A: Its binding signal is 2.44 ± 0.0818 log2FC.

Q: With “CTCGAGGATATCAAGATCTGGCCTCGGCACCTTAAAAGGAACCTCTAGCTAGCCGACTCACTATAGGGATAATCGCCCTGAGCAAAGACC” as the sequence, how does the binding signal read?
A: Its binding signal is 0.52 ± 0.102 log2FC.

Q: Which binding signal does the source give for “CTCGAGGATATCAAGATCTGGCCTCGGCCGCCCAGCAGGAACCTCTAGCTAGCCGACTCACTATAGGGATAATCGCCCTGAGCAAAGACC” here?
A: Its binding signal is -0.927 ± 0.127 log2FC.

Q: With “CTCGAGGATATCAAGATCTGGCCTCGGCGTTTTATCGGGAACCTCTAGCTAGCCGACTCACTATAGGGATAATCGCCCTGAGCAAAGACC” as the sequence, how does the binding signal read?
A: Its binding signal is 1.63 ± 0.0875 log2FC.

Q: How did the binding signal turn out when “CTCGAGGATATCAAGATCTGGCCTCGGCCTTTTATAAGGAACCTCTAGCTAGCCGACTCACTATAGGGATAATCGCCCTGAGCAAAGACC” was run?
A: The binding signal was 3.23 ± 0.0726 log2FC.

Q: How did the binding signal turn out when “CTCGAGGATATCAAGATCTGGCCTCGGCATTTTATGGGGAACCTCTAGCTAGCCGACTCACTATAGGGATAATCGCCCTGAGCAAAGACC” was run?
A: Its binding signal is 3.25 ± 0.0762 log2FC.

Q: How did the binding signal turn out when “CTCGAGGATATCAAGATCTGGCCTCGGCAGGCTAAAAGGAACCTCTAGCTAGCCGACTCACTATAGGGATAATCGCCCTGAGCAAAGACC” was run?
A: Its binding signal is -0.781 ± 0.0984 log2FC.

Q: How did the binding signal turn out when “CTCGAGGATATCAAGATCTGGCCTCGGCTTTTTAGTAGGAACCTCTAGCTAGCCGACTCACTATAGGGATAATCGCCCTGAGCAAAGACC” was run?
A: The binding signal was 1.62 ± 0.0952 log2FC.
